Laboratory results taken from PubChem BioAssay (EPA / NIEHS).
Results filed as inconclusive are left out. Activity calls are given as the source filed them. Rule for the calls, unless noted: active = hit-call score of the fitted dose curve at least 0.9, where 1 is the maximum; inconclusive = response in the unintended direction; inactive = score below 0.9.

Assays:
[1] = CCTE_Shafer_MEA_acute_synchrony_index: CCTE's Neural Acute Assay for Synchrony, Shafer Lab (AID 2284027; active = hit-call score of the fitted dose curve at least 0.9, where 1 is the maximum; inactive = score below 0.9;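 note: network synchrony index of spontaneous spiking in primary rat cortical neurons on MEAs; fitted for loss of signal so actives lower synchrony relative to DMSO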)
Summary of the method: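 Primary rat cortical neurons on 16-electrode MEA wells were recorded 40 min at baseline (DIV 13 or 15) and 40 min after compound (0.03-40 uM) at 37 C. Synchrony index (0-1) expressed as percent change from baseline, versus DMSO.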

[2] = CCTE_Shafer_MEA_dev_active_electrodes_number: CCTE's Neural Network Formation Assay for Number of Active Electrodes, Shafer Lab (AID 2284040);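 note: potency for loss of active electrodes versus DMSO so lower counts are hits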
Summary of the method: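 Rat cortical primary cultures, 1.5 x 10^5 cells/well, PEI-coated MEA, laminin drop. Continuous exposure DIV 0–12; full media/compound change DIV 5, 9. Readout: electrodes with mean firing ≥5 spikes/min; AUC across days; loss vs DMSO.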

[3] = CCTE_Shafer_MEA_dev_bursting_electrodes_number: CCTE's Neural Network Formation Assay for Number of Bursting Electrodes, Shafer Lab (AID 2284043);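 note: potency is for loss of bursting electrodes relative to DMSO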
Summary of the method: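 Read-out is the per-well number of electrodes bursting at least once every 2 minutes, recorded on days 5, 7, 9 and 12 and collapsed by trapezoidal area under the curve. Cultures were primary rat cortical neurons on MEA plates, treated continuously from plating.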

[4] = CCTE_Shafer_MEA_dev_per_burst_interspike_interval: CCTE's Neural Network Formation Assay for Burst Interspike Interval, Shafer Lab (AID 2284044; active = hit-call score of the fitted dose curve at least 0.9, where 1 is the maximum; inactive = score below 0.9;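 note: mean spike spacing inside bursts as AUC over recordings on days 5 7 9 12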)
Summary of the method: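 Neurons from rat cortex plated onto PEI-coated MEA wells with laminin […] at 1.5 x 10^5 cells/well, then treated from day 0. Media and compound fully replaced on DIV 5 and 9. Extracellular spontaneous firing recorded four times; interspike interval per burst summarised as AUC.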

[5] = CCTE_Shafer_MEA_dev_burst_duration_mean: CCTE's Neural Network Formation Assay for Mean Burst Duration, Shafer Lab (AID 2284045; active = hit-call score of the fitted dose curve at least 0.9, where 1 is the maximum; inactive = score below 0.9)
Summary of the method: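 Read-out: average first-to-last-spike interval within single-electrode bursts, averaged over bursting electrodes per well, then summarised as area under the curve across days 5, 7, 9 and 12. Developing rat cortical networks were exposed from day 0.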

[6] = CCTE_Shafer_MEA_dev_interburst_interval_mean: CCTE's Neural Network Formation Assay for Mean Interburst Interval, Shafer Lab (AID 2284046; active = hit-call score of the fitted dose curve at least 0.9, where 1 is the maximum; inactive = score below 0.9;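 note: well-mean interburst interval of bursting electrodes as AUC over four recording days; curve fitted for decrease in interburst interval relative to DMSO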)
Summary of the method: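 Primary rat cortical neurons on PEI-coated 48-well MEA plates (laminin added with cells at plating) (16 electrodes/well), exposed from plating day 0 with renewal at DIV 5 and 9. Mean inter-burst interval averaged over bursting electrodes, AUC across days 5, 7, 9, 12; DMSO baseline.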

[7] = CCTE_Shafer_MEA_dev_inter_network_spike_interval_mean: CCTE's Neural Network Formation Assay for Mean Inter-network Spike Interval, Shafer Lab (AID 2284047; active = hit-call score of the fitted dose curve at least 0.9, where 1 is the maximum; inactive = score below 0.9;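 note: potency for a decrease in mean inter-network spike interval below DMSO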)
Summary of the method: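 Mean time between consecutive network-spike peaks, recorded extracellularly (adaptive spike detection) on DIV 5, 7, 9 and 12, summarized as trapezoidal AUC. Rat cortical cultures on MEAs dosed continuously days 0–12, re-dosed at feeds; loss-of-signal fit relative to DMSO.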

[8] = CCTE_Shafer_MEA_dev_network_spike_peak: CCTE's Neural Network Formation Assay for Mean Number of Electrodes in Network Spike, Shafer Lab (AID 2284049; active = hit-call score of the fitted dose curve at least 0.9, where 1 is the maximum; inactive = score below 0.9;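 note: fitted for loss of signal meaning fewer electrodes in network spikes than DMSO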)
Summary of the method: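 Rat cortical primary culture, 1.5 x 10^5 cells/well, 48-well MEA (16 electrodes/well). Dosing day 0 through DIV 12, full media/compound exchange DIV 5, 9. AxIS adaptive spike detection; AUC over days 5/7/9/12; loss-of-signal vs DMSO.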

DIO2 (gene 1734) = assay: CCTE_GLTED_hDIO2: CCTE's human Deiodinase 2 (DIO2) Inhibition Assay, Great Lakes Toxicology and Ecology Division (GLTED) Lab (AID 2284050)
Summary of the method: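 Cell-free human DIO2 enzyme was incubated with test chemical for 3 h; iodide liberated from substrate was then quantified by the Sandell-Kolthoff reaction (absorbance), run in triplicate. Loss of signal versus DMSO baseline indicated inhibition.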

[9] = CCTE_Shafer_MEA_dev_spike_duration_mean: CCTE's Neural Network Formation Assay for Mean Spike Duration, Shafer Lab (AID 2284051; active = hit-call score of the fitted dose curve at least 0.9, where 1 is the maximum; inactive = score below 0.9;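 note: mean network spike duration pooled as area under curve over DIV 5 to 12 recordings; potency for a decrease in mean network spike duration versus DMSO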)
Summary of the method: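 Spontaneous activity was recorded on days 5, 7, 9 and 12 from rat cortical cultures grown on microelectrode arrays and dosed continuously from day 0, with media and compound renewed after the DIV 5 and 9 recordings. Network-spike duration was collapsed by area under the curve.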

[10] = CCTE_Shafer_MEA_dev_network_spike_duration_std: CCTE's Neural Network Formation Assay for Standard Deviation of Network Spike Duration, Shafer Lab (AID 2284052; active = hit-call score of the fitted dose curve at least 0.9, where 1 is the maximum; inactive = score below 0.9;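 note: hits are decreases in network spike duration SD versus DMSO vehicle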)
Summary of the method: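 Network spike duration variability was collapsed across recordings on days 5, 7, 9 and 12 by trapezoidal area-under-curve and fitted downward against DMSO. Cultures were rat cortical neurons on PEI-coated MEA plates, dosed continuously from plating, refed with compound DIV 5/9.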

[11] = CCTE_Shafer_MEA_dev_per_network_spike_spike_percent: CCTE's Neural Network Formation Assay for Percent of Spikes in a Network Spike, Shafer Lab (AID 2284054; active = hit-call score of the fitted dose curve at least 0.9, where 1 is the maximum; inactive = score below 0.9)
Summary of the method: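 Rat primary cortical cultures, 1.5 x 10^5 cells/well on MEA. Continuous compound exposure d0–12, medium/compound renewed DIV 5, 9. Network-spike spike % (0.05 s peak window), AUC over 4 recordings, DMSO baseline.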

DIO3 (gene 1735) = assay: CCTE_GLTED_hDIO3: CCTE's human Deiodinase 3 (DIO3) Inhibition Assay, Great Lakes Toxicology and Ecology Division (GLTED) Lab (AID 2284055);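 note: potency is for inhibition seen as loss of released iodide signal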
Summary of the method: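 Cell-free assay with human DIO3 enzyme produced by adenovirus expression; enzyme incubated with test chemical for 3 hours. Liberated iodide then measured by Sandell-Kolthoff absorbance; loss of signal versus DMSO baseline indicates inhibition, run in triplicate.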

[12] = CCTE_Shafer_MEA_dev_LDH: CCTE's Lactate Dehydrogenase Assay for Cytotoxicity in the Neural Network Formation Assay, Shafer Lab (AID 2284068);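 note: exposure for twelve days from plating with re-dosing on DIV 5 and 9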
Summary of the method: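 Primary rat cortical neurons were cultured on PEI-coated MEA plates and exposed from plating through day 12, with compound renewed at medium changes on DIV 5 and 9. LDH activity was read spectrophotometrically; loss of signal versus DMSO indicates reduced viability.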

[13] = CCTE_Deisenroth_AIME_384WELL_CTox_Active: Cytotoxicity Assessment (CTOX) in CCTE's 384-well Estrogen Receptor Transactivation Assay with AIME metabolic competence (metabolism positive), Deisenroth Lab (AID 2284037);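 note: chemicals first conditioned 2 h by alginate-bound induced rat liver S9 before cells; activity means signal loss indicating cell death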
Summary of the method: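 Cytotoxicity in VM7Luc4E2 breast cells, 24 hour, measured as protease-substrate fluorescence loss, after 2-hour metabolic conditioning with induced rat hepatic S9 in alginate microspheres. Concentrations 0.002 - 200 uM, 10 points, bidirectional fitting.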

[14] = CCTE_Deisenroth_AIME_384WELL_CTox_Inactive: Cytotoxicity Assessment (CTOX) in CCTE's 384-well Estrogen Receptor Transactivation Assay without AIME metabolic competence (metabolism negative), Deisenroth Lab (AID 2284039);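 note: cell viability via live-cell protease substrate cleaved to fluorescent probe; cells exposed 24 h to medium preincubated 2 h with alginate-water beads without S9; loss of fluorescence signal means loss of viability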
Summary of the method: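 Fluorescent protease-substrate viability readout after 24 h exposure of VM7Luc4E2 cells to conditioned medium. Chemicals (0.002–200 uM) first sat 2 h over alginate-water beads, no S9. Data fitted bidirectionally, loss of signal meaning viability loss.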

[15] = molecular target: Estrogen receptor (Homo sapiens) (UniProt P03372); assay: CCTE_Deisenroth_AIME_384WELL_LUC_Inactive: CCTE's 384-well Estrogen Receptor Transactivation Assay without AIME metabolic competence (ERTA luciferase; metabolism negative), Deisenroth Lab (AID 2284038);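 note: VM7Luc4E2 breast cells given medium preincubated 2 h with S9-free microspheres; hits raise estrogen receptor luciferase signal so potencies reflect agonists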
Estrogen receptor (Homo sapiens), sequence (P03372 whole entry, looked up): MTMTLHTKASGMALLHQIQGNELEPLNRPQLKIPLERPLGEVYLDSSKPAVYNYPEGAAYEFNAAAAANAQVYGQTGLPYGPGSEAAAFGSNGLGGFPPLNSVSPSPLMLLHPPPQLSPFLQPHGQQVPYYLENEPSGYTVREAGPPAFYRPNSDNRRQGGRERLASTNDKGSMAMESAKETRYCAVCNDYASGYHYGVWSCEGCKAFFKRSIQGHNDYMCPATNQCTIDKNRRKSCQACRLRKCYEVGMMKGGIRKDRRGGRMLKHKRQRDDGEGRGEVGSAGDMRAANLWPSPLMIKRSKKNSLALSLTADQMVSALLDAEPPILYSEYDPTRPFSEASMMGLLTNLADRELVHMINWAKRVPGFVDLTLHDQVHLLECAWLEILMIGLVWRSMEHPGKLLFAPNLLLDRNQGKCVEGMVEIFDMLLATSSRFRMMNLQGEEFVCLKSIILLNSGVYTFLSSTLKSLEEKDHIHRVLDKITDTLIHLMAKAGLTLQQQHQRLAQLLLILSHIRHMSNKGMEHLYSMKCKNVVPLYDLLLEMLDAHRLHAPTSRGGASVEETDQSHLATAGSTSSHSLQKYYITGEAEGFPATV
Summary of the method: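 Chemicals (10-point series, 0.002 - 200 uM) were incubated 2 hours with alginate-water microsphere lids lacking S9, then the conditioned medium was transferred to VM7Luc4E2 breast cells for 24 hour. Luciferase induction was read by bioluminescence, fitted upward relative to 17beta-estradiol.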

[16] = molecular target: Estrogen receptor (Homo sapiens) (UniProt P03372); assay: CCTE_Deisenroth_AIME_384WELL_LUC_Shift: CCTE's 384-well Estrogen Receptor Transactivation Assay with AIME metabolic competence data shift (ERTA luciferase; difference in metabolism positive and negative), Deisenroth Lab (AID 2284041; active = hit-call score of the fitted dose curve at least 0.9, where 1 is the maximum; inactive = score below 0.9;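 note: shift is response with S9 minus without S9 so positive means metabolism raised ER signal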)
Summary of the method: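 Test chemicals (0.002–200 uM, 10-point) were pre-incubated 2 h with alginate microspheres containing phenobarbital/beta-naphthoflavone-induced male Sprague Dawley rat liver S9 or water, then medium was transferred to VM7Luc4E2 cells for 24 h luciferase readout; shift = S9-positive minus S9-negative normalized response.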

With CCC(C)(C)C(=O)O[C@H]1C[C@@H](C)C=C2C=C[C@H](C)[C@H](CC[C@@H]3C[C@@H](O)CC(=O)O3)[C@H]21 the outcome [1] was “inactive”, the AC50 [2] was 0.801 µM (active) and the AC50 [3] was 1.06 µM (active). For the same molecule, the outcome [4] was “inactive”, the outcome [5] was “inactive” and the AC50 [6] was 0.887 µM (active). The AC50 [7] was 0.506 µM (active), the AC50 [8] was 0.688 µM (active) and the AC50 (DIO2 (gene 1734)) was 64.5 µM (active). For the same molecule, the AC50 [9] was 1.03 µM (active), the outcome [10] was “inactive” and the AC50 [11] was 0.844 µM (active). For the same molecule, the AC50 (DIO3 (gene 1735)) was 97.8 µM (active) and the AC50 [12] was 0.368 µM (active).

With CCCCCCc1ccc(O)cc1O the AC50 [1] was 6.73 µM (active), the AC50 [13] was 104 µM (active) and the AC50 [14] was 162 µM (active).

With CC[C@H]1CC[C@H](NCc2cc3c(cc2OC)[C@H]2C[C@H]2C(=O)N3C)[C@H](c2ccccc2)N1 the outcome [1] was “inactive”.

With Cc1[nH]cnc1C[C@H]1CCc2c(C)c3ccccc3n2C1=O the AC50 [1] was 8.89 µM (active).

In the case of Cn1cnc([N+](=O)[O-])c1Sc1ncnc2nc[nH]c12, the outcome [1] is reported as “inactive”.

With COc1cccc(-c2ccc(/C=C\CN3CCCCCC3)cc2Cl)c1 the outcome [1] was “inactive”, the outcome [13] was “inactive” and the outcome [15] was “inactive”. The outcome [14] was “inactive”, the outcome [16] was “inactive” and the AC50 (DIO2 (gene 1734)) was 77.7 µM (active). The AC50 (DIO3 (gene 1735)) was 32.8 µM (active).

In the case of Cc1c(-c2cccnc2)c2ccccc2n1CCCCC(=O)O, the outcome [13] is reported as “inactive”.

In the case of CC(C)=CCCC(C)=CC=O, the outcome [1] is reported as “inactive”, the AC50 (DIO2 (gene 1734)) is reported as 100 µM (active) and the AC50 (DIO3 (gene 1735)) is reported as 31.3 µM (active).

With CCCCCCCCCCCCc1ccccc1 the outcome [1] was “inactive”.

For CCCN(C1CCN(C(=O)C2CCNCC2)CC1)[C@@H]1CCc2ccc(OC)cc2C1, the AC50 [1] was 17.7 µM (active) and the outcome [13] was “inactive”.

For COc1ccc2sc(C(=O)Nc3nnn[nH]3)c(OC(C)C)c2c1, the outcome [1] was “inactive”, the AC50 [13] was 45 µM (active) and the outcome [14] was “inactive”. The outcome [16] was “inactive”.

For CCCCCCCCO, the outcome [13] was “inactive”, the outcome [15] was “inactive” and the outcome [14] was “inactive”. The outcome [16] was “inactive”.
